Hits are enriched below; roughly 6.5% of the tested compounds scored in any of these assays.
MARV entry inh = qHTS for inhibitors of binding or entry into cells for Marburg Virus; Marburg virus pseudotyped entry inhibition, cell reporter; Potency, µM (top dose mostly 37.8 µM), for inactives: at the highest dose activity change, negative = inhibition, usual class: inhibitors; hit rate 1.8% among 300,000; AID 540276, 2011; calls by dose curve; tested in HEK293 cells; note: potency is the fitted concentration of half-maximal effect
VACV mCherry inh = qHTS for Stage-Specific Inhibitors of Vaccinia Orthopoxvirus: mCherry Reporter Primary qHTS; Vaccinia virus mCherry reporter infection, fluorescence; hit rate 0.63% among 310,000; Potency, µM (titrated, usually from 36.5 µM), without a hit: at the highest dose activity change, negative = inhibition, usual class: inhibitors; calls by dose curve; tested in A549 cells; note: potency is the fitted concentration of half-maximal effect; nearly all actives have a fitted effect of over 35% in size
VACV Venus inh = qHTS for Stage-Specific Inhibitors of Vaccinia Orthopoxvirus: Venus Reporter Primary qHTS; hit rate 0.46% among 330,000; Vaccinia virus Venus reporter expression, fluorescence; AID 720580, 2013; Potency, µM (doses to about 36.5 µM), without a hit: at the top dose activity change, negative = inhibition, hits mostly inhibitors; calls by dose curve; tested in A549 cells; note: potency is the fitted concentration of half-maximal effect; nearly all actives have a fitted effect of over 30% in size
HCMV antiviral = qHTS Assay for inhibitors of the human cytomegalovirus (HCMV). HFF cells, HCMV-luciferase reporter, 72 h; hits give low values. activity change, negative = inhibition, % at 57.5 µM. hit rate 4.5% among 410,000. AID 1259415, 2018; in the data active = activity change below about -60%; inconclusive = no clear call, values can overlap the other calls; inactive = above about -39%
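Screen run at 2 compound doses on HFFs infected with reporter HCMV, MOI 1 PFU/cell. Luciferase activity from cell lysates at 72 h post infection gave inhibition relative to buffer-only and Salinomycin wells.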
LASV entry inh = qHTS for Inhibitors of binding or entry into cells for Lassa Virus; Lassa virus pseudotype entry inhibition, cell reporter; Potency, µM (top dose mostly 37.9 µM), for inactives: at the highest dose activity change, negative = inhibition, actives largely listed as inhibitors; hit rate 1.2% among 300,000; calls by dose curve; tested in HEK293 cells; note: potency is the fitted concentration of half-maximal effect; nearly all actives have a fitted effect of over 50% in size
FMDV antiviral = High Throughput Screening for Foot and Mouth Disease Virus Antivirals | hit rate 1.2% among 410,000 | FMDV antiviral cell-based qHTS | Potency, µM (series often up to 57.9 µM), inactives show top-dose activity change, negative = inhibition, actives largely listed as inhibitors; calls by dose curve; tested in HEK293T cells; note: read-out not given here; potency is the fitted concentration of half-maximal effect; nearly all actives have a fitted effect of over 45% in size
* hit, by the source's call; i = inactive; ? = inconclusive; . = no result shown; ! = a repeat was not active; [ ] = dose if it differs, or a comment. % is set by controls: 0 for no effect and ±100 for the full control effect.

SMILES	MARV entry inh	VACV mCherry inh	VACV Venus inh	HCMV antiviral	LASV entry inh	FMDV antiviral
CCN1CCCc2cc(CN(CCN3CCOCC3)C(=S)Nc3cccc(C)c3)ccc21	?	?	-12.2%	-65.1*	?	-6.9%
Cc1c(N2C(=O)S[C@H](CC(=O)O)C2=O)c(=O)n(-c2ccccc2)n1C	11.7%	.	.	.	.	.
CC(=Cc1ccccc1)C=C1SC(=S)N(CCCC(=O)Nc2ccc(C(=O)O)cc2)C1=O	.	i	-2.4%	-22.5	.	17.7%
O=C(OCc1cn([C@H]2C[C@H](c3ccccc3)N(C(=O)C3CCCCC3)C[C@H]2O)nn1)c1ccccc1	.	.	.	.	0.0%[46.1 µM]	.
c1ccc(CNc2c3c(nc4ccccc24)CCC3)cc1	?	-1.6%	-22.1%	?	?	?
CC(C)(C)n1nc(C2CC2)c(Br)c1NC(=O)c1ccc(Cl)cc1	.	.	.	27.7	.	.
CCCn1c(N)c(C(=O)CSc2nc3ncc(Cl)cc3[nH]2)c(=O)n(C)c1=O	.	.	.	-26.3	.	?
Cn1c(SC2=CS(=O)(=O)c3ccccc32)nc2ccccc21	?	.	?	-97.9*	?	28.2µM*
C[C@@H](c1ccccc1)N1C[C@H](COCc2ccccc2)Oc2cc(N3CC[C@@H](N(C)C)C3)ccc2S1(=O)=O	.	-17.6%	-26.5%	?	.	7.9%
Cc1sc(NC(=O)c2ccco2)c(C(c2cccnc2)N2CCN(c3ccc(F)cc3)CC2)c1C (stereo not given)	.	-0.5%	-21.8%	-100.0*	.	?
O=C(O)c1ccc(CN2C(=O)c3cccc4c([N+](=O)[O-])ccc(c34)C2=O)cc1	?	-2.6%	-5.5%	.	-28.6%[46.1 µM]	?
NC(C(=O)O)C1ON=C(Cl)C1O (stereo not given)	-1.8%	-8.2%	-26.2%	-85.9*	-11.8%	-5.6%
CCOC(=O)C1(CCOC)CCN(C(=O)Cc2ccc3ccccc3c2)CC1	10µM*	-2.7%	-8.6%	-23.8	?	-4.3%
CCN1CCN(c2ncc3c(n2)CC(c2ccc(OC)c(OC)c2)CC3=O)CC1 (stereo not given)	?	.	.	?	?	20µM*
CCCCCCCCCC[N+](C)(C)CC/C=C1/c2ccccc2Sc2ccc(Cl)cc21	.	?	11.2µM*	.	.	?
COc1cccc(/C=N/NC(=O)Cn2nc(C)c([N+](=O)[O-])c2C)c1O	?	11.2µM*	?	18.0	?	-6.1%
COCOc1c2c(c(OCOC)c3c(OCOC)cccc13)C(=NNS(=O)(=O)c1ccc(C)cc1)C1=C2CCCC1	-17.4%[14.2 µM]	.	.	.	.	.
COc1ccc(N(CC(=O)N/N=C/c2ccc(-c3ccc([N+](=O)[O-])cc3)o2)S(=O)(=O)c2ccc(C)cc2)cc1Cl	3.7%	7.8%	0.0%	-33.1	-0.6%	-8.1%
Cc1ccccc1C(=O)NC1(C(F)(F)F)N=C(c2ccccc2)N(C2CCCCC2)C1=O (stereo not given)	?	-6.4%	-2.2%	-102.4*	0.9%[46.1 µM]	?
CCN(CC)CCn1c(=N)n(CC(O)COc2ccccc2)c2ccccc21 (stereo not given)	4.47µM*	-9.5%	-28.2%	0.0	6.4%	-23.5%
CCC1(C2CCN(Cc3cccc(Cl)c3)CC2)NC(=O)N(CC2COc3ccccc3O2)C1=O (stereo not given)	.	-20.7%	-17.1%	.	.	-10.5%
Cc1cccc(CNC(=O)c2c3n(c(C)cc2=O)-c2ccccc2SC(c2sccc2C)C3)n1 (stereo not given)	.	-1.8%	11.6%	.	.	-0.4%
CCOC(=O)C(C(=O)OCC)c1cc(Br)c2noc3c2c1C(=O)c1ccccc1-3	?	2.5%[1.46 µM]	117.6%	-105.9*	11.2µM*	25.1µM*
COc1cc(=O)n2c(c1C(=O)NC(C)c1ccco1)CCN(C(=O)c1ccnc(Cl)c1)CC2 (stereo not given)	.	-11.9%	-7.9%	.	.	-5.2%
COc1ccc(OCCNC(=O)c2ccccc2OCC(=O)Nc2ccc(NC(C)=O)cc2)cc1	7.08µM*	-27.4%	-14.3%	-30.6	?	?
SMILES	MARV entry inh	VACV mCherry inh	VACV Venus inh	HCMV antiviral	LASV entry inh	FMDV antiviral
CCN(C(=O)c1cnc(N2CCN(c3ncccn3)CC2)c2ccccc12)c1cccc(Cl)c1	?	?	?	-85.3*	?	20µM*
O=C(NNC(=O)OCc1ccccc1)OCc1ccccc1	?	i	5.6%	-98.9*	?	17.6%
CCCCCCN(C(=O)CCl)c1ccccc1	.	.	.	-99.5*	.	20µM*
O=C(CSc1nc(Nc2ccccc2)nc(N2CCOCC2)n1)Nc1ccccc1Cl	?	-9.2%	-5.2%	?	4.61µM*	.
CCSC1=NC2(CCN(C(=O)NC3CCCCC3)CC2)N=C1c1ccc(OC)cc1	.	i	-28.0%	-21.0	-0.7%[46.1 µM]	-20.0%
CCc1ccc(CNC(=O)CCCn2c(=O)c3cccn3c3cccnc32)cc1	.	.	.	11.7	.	-14.3%
COc1ccc(CCNc2nc(-c3ccc(C)cc3)cc(C(F)F)n2)cc1OC	10.5%[46.1 µM]	-21.2%	-9.5%	-24.7	?	-10.6%
O=c1sc2ccccc2c(N2CCOCC2)c1[N+](=O)[O-]	2.8%	i	-7.6%	6.5	5.8%	5.4%
Cc1cc2c(cc1S(=O)(=O)NCc1ccccc1Cl)OCC(=O)N2	.	-3.2%	-6.2%	-1.2	-1.5%[46.1 µM]	64.0%
CCC(=O)Nc1ccc2c(c1)Cc1cc([N+](=O)[O-])ccc1-2	-5.8%	i	-4.0%	-86.2*	?	34.6%
CCS(=O)(=O)c1nc(S(=O)(=O)c2ccc(C)cc2)c(N2CCCC2)s1	.	-0.4%[7.34 µM]	0.0%[7.34 µM]	-30.0	.	19.7%
COC(=O)C1=C(C(=O)OC)[C@@H]2N(C)c3ccccc3[C@@]23C[C@@H](C(=O)OC)N(C(=O)Nc2cccc(C#N)c2)C3=N1	27.4%[14.2 µM]	.	.	.	.	.
Cn1c2c(c(=O)n(C)c1=O)C(C(F)(F)F)(C(F)(F)F)N=C(c1ccccc1Cl)N2	?	.	.	-10.3	4.8%	?
Clc1ccc(Cn2c(CN3CCCC3)nc3ccccc32)cc1	3.16µM*!	.	.	.	?	.
O=C1C2C3c4ccccc4C(c4ccccc43)C2C(=O)N1c1ccncc1 (stereo not given)	.	.	.	-64.4*	.	?
CC(=O)c1ccc(OCc2cc(C(=O)N3CCN(C4CCCC4)C(=O)C3)no2)cc1	2.7%	-5.0%	-20.5%	59.0	3.16µM*	31.7%
Cc1cc(-c2csc(N)n2)c(C)n1CCC(C)C	-16.8%	.	4.3%	?	13.4%	22.4µM*

Screening data (PubChem BioAssay)
